According to the supplement of paper PMC9694430:

Key:
Assay in all cases: thermal shift delta Tm vs DMSO control; higher = stronger stabilization (binding)
Settings in all cases: 12.5 µM; protein concentration 2 µM
[1] = system: LOC_OS02G45750-cb003
Procedure, shortened: (§1)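 Rice kinase domain constructs were expressed in E. coli, purified, and tested by differential scanning fluorimetry with compound added in DMSO. Each well of a 96-well plate held 19.5 μl of 2 μM kinase in 100 mM potassium phosphate pH 7.5, 150 mM NaCl, 10% glycerol and 5 × SYPRO Orange, and fluorescence was read from 25°C to 95°C at 0.05°C/s. The melting temperature shift is the mean of triplicates, taken against protein with DMSO alone after Boltzmann fitting.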

[2] = system: LOC_OS02G54510-cb004
Procedure, shortened: as §1

[3] = system: LOC_OS03G04050-cb001
Procedure, shortened: as §1

[4] = system: LOC_OS03G12390-cb001
Procedure, shortened: as §1

[5] = system: LOC_OS03G27990-cb004
Procedure, shortened: as §1

[6] = system: LOC_OS03G50450-cb001
Procedure, shortened: as §1

[7] = system: LOC_OS03G50810-cb003
Procedure, shortened: as §1

[8] = system: LOC_OS04G35114-cb001
Procedure, shortened: as §1

[9] = system: T1, LOC_OS04G38480-cb003
T1 sequence (whole entry): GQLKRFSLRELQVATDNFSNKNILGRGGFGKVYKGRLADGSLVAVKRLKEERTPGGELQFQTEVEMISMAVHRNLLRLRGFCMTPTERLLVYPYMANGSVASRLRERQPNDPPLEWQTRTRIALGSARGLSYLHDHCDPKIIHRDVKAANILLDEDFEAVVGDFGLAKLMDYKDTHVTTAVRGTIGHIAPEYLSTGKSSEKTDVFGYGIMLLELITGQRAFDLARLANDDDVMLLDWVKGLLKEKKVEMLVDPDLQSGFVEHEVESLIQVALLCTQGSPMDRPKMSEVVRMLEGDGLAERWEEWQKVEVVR
Procedure, shortened: as §1

[10] = system: T2, LOC_OS04G41100-cb001
T2 sequence (whole entry): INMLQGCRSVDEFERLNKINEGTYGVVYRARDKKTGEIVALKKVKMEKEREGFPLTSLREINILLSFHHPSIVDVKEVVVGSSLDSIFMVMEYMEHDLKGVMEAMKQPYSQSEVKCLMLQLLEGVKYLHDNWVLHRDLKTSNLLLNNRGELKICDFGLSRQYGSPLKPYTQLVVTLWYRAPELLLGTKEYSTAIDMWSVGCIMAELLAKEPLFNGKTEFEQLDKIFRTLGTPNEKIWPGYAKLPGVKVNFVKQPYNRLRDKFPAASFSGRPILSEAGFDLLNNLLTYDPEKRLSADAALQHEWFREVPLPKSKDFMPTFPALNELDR
Procedure, shortened: as §1

[11] = system: LOC_OS04G57630-cb004
Procedure, shortened: as §1

[12] = system: LOC_OS05G07850-cb002
Procedure, shortened: as §1

[13] = system: LOC_OS05G16824-cb004
Procedure, shortened: as §1

[14] = system: LOC_OS05G28520-cb001
Procedure, shortened: as §1

[15] = system: LOC_OS05G30820-cb001
Procedure, shortened: as §1

[16] = system: LOC_OS05G43570-cb004
Procedure, shortened: as §1

[17] = system: LOC_OS06G16330-cb003
Sequence of LOC_OS06G16330-cb003 (as listed by the source): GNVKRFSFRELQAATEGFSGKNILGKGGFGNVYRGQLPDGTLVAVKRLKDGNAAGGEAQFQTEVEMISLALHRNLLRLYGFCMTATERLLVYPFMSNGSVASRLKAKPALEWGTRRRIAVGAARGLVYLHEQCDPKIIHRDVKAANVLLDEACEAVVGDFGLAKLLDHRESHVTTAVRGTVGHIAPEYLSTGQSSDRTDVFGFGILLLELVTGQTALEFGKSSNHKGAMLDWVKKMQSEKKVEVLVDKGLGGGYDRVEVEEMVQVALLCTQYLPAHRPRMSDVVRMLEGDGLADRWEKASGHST
Procedure, shortened: as §1

[18] = system: T3, LOC_OS06G22820-cb001
T3 sequence (whole entry): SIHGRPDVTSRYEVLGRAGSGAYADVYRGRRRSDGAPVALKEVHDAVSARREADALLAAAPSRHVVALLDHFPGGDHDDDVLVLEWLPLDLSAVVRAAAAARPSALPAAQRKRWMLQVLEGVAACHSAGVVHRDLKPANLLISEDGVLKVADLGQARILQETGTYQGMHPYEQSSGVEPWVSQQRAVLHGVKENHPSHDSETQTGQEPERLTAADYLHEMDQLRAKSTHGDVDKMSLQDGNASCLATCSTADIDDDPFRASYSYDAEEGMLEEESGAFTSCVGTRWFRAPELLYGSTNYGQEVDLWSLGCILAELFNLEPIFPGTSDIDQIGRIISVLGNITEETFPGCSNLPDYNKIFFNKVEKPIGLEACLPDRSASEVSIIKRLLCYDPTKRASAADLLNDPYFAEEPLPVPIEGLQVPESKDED
Procedure, shortened: as §1

[19] = system: LOC_OS07G06570-cb004
Procedure, shortened: as §1

[20] = system: LOC_OS07G07230-cb001
Procedure, shortened: as §1

| SMILES | thermal shift delta Tm [1] [°C] | thermal shift delta Tm [2] [°C] | thermal shift delta Tm [3] [°C] | thermal shift delta Tm [4] [°C] | thermal shift delta Tm [5] [°C] | thermal shift delta Tm [6] [°C] | thermal shift delta Tm [7] [°C] | thermal shift delta Tm [8] [°C] | thermal shift delta Tm [9] [°C] | thermal shift delta Tm [10] [°C] | thermal shift delta Tm [11] [°C] | thermal shift delta Tm [12] [°C] | thermal shift delta Tm [13] [°C] | thermal shift delta Tm [14] [°C] | thermal shift delta Tm [15] [°C] | thermal shift delta Tm [16] [°C] | thermal shift delta Tm [17] [°C] | thermal shift delta Tm [18] [°C] | thermal shift delta Tm [19] [°C] | thermal shift delta Tm [20] [°C] |
| --- | --- | --- | --- | --- | --- | --- | --- | --- | --- | --- | --- | --- | --- | --- | --- | --- | --- | --- | --- | --- |
| C=CC(=O)Nc1cccc(Nc2nc(Nc3ccc(N4CCN(C(C)=O)CC4)cc3OC)ncc2C(F)(F)F)c1 [Rociletinib (CO-1686, AVL-301)] | 1.53 | 0.29 | 0.43 | 11.1 | 0.66 | 1.7 | 2.22 | 2.08 | 0.94 | 0.4 | 0.55 | 10.2 | 4.44 | 0.98 | 0.73 | 0.4 | 4.77 | 0.68 | 1.54 | 1.09 |
| C=CC(=O)N1CC[C@@H](Oc2nc(Nc3ccc(N4CCC(N5CCN(C)CC5)CC4)cc3)c(C(N)=O)nc2CC)C1 [Naquotinib(ASP8273)] | 0 | 3.07 | 0.21 | 9.13 | 5.37 | 4.82 | 5.96 | 8.09 | 3.19 | 0.5 | 3.28 | 13.1 | 11.6 | 1.04 | 0.55 | 0.27 | 10 | 0.25 | 1.6 | 0.69 |
| COc1ccc(Cl)c(Nc2nc3ccccc3nc2NS(=O)(=O)c2cccc(NC(=O)C(C)(C)N)c2)c1 [Pilaralisib (XL147)] | 1.06 | -0.18 | 0.85 | 2.37 | 1.12 | 1.09 | 1.54 | 2.89 | 2.92 | 1.52 | 2.01 | 2.9 | 2.11 | 0.49 | 0.75 | 1.75 | 1.96 | 2.03 | 0.12 | 0.54 |
| CCCCCCCCCCCCc1ccc(S(=O)(=O)Nc2nncs2)cc1 | -1.65 | -0.17 | 0.7 | -0.22 | 0.29 | -0.07 | -0.06 | 0.41 | 0.58 | 0.45 | -0.02 | 0.11 | -2.07 | 0.11 | 0.45 | 0.64 | 0.11 | 0.75 | 1.23 | 0.24 |
| Oc1c(F)cc(-c2cnccc2-c2ccc(N3CCOCC3)cc2)cc1F | 0.77 | 0.07 | 0.28 | -0.05 | 0.11 | 0.25 | 0.2 | 1.09 | 0.6 | 0.44 | 0.16 | 3.05 | -0.48 | 0.43 | 0.5 | 0.44 | 0.26 | 0.6 | 0.96 | 0.44 |
| Cc1ccc(NC(=O)c2cccc(C(C)(C)C#N)c2)cc1Nc1ccc2ncn(C)c(=O)c2c1 | 1.15 | 1.43 | 0.45 | 0.66 | 0.38 | 0.1 | 0.54 | 0.51 | 0.88 | 0.24 | 0.41 | 0.77 | -1.17 | 0.69 | 0.63 | 0.64 | 0.8 | 0.86 | 0.75 | 0.34 |
